# Assay outcomes from PubChem.
# PMP22 txn – modulates PMP22 transcription in S16 Schwann cells | S16 Pmp22-F2sN Schwann cells, FLuc/NLuc coincidence luminescence, 24 h | Potency, µM (titrated, usually from 57.5 µM), for the others: at the top dose activity change, negative = inhibition, usual class: inhibitors | actives 2% (n = 43,000) | AID 1508649; active means clear falling dose curves in both reporters; inconclusive means both reporters move, but less clearly or upward; inactive means either reporter flat; the % is the NLuc reporter signal
#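 Luminescent read-out of sequential FLuc and NLuc signals from a reporter embedded in the Pmp22 3' UTR of S16 Schwann cells, taken after 24 h compound exposure at 37C; compounds reducing both signals score as inhibitors of expression.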
# p53null 32C tox – selectivity test: cytotoxicity in p53 null cells, permissive temperature; H1299-neo p53 null cells, ATP luminescence, 24 h, 32C; Potency, µM (series often up to 46.1 µM), for the others: top-dose activity change, negative = cytotoxicity, hits mostly cytotoxic; actives 0.62% (n = 55,000); AID 903;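 further: 0% = DMSO only and -100% = full killing by 100 µM tamoxifen; nearly all actives have a fitted effect of over 55% in size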
#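 H1299-neo (p53 null) cells, 600/well, treated 24 h at 32C with compound up to 46 uM; ATPlite luminescence viability, normalized to DMSO and 100 uM tamoxifen; AC50 by Hill fit.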
# p53null 39C tox – kills p53 null cells at the nonpermissive temperature; Potency, µM (series often up to 46.1 µM), for the others: at the highest dose activity, negative = cell killing, actives largely listed as cytotoxic; actives 0.97% (n = 55,000); AID 904; H1299 p53-null (neo) cells, 39C, ATPlite viability, 24 h;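 further: 0% = DMSO only and -100% = full killing by 100 µM tamoxifen; nearly all actives have a fitted effect of over 50% in size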
#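 Concentration-response (up to 46 uM) was run for 24 h at the nonpermissive 39C on H1299-p53A138V or H1299-neo cells. ATP content was measured with ATPlite luminescence. AC50 values were Hill-modeled after normalizing between DMSO and 100 uM tamoxifen killing.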
# S16 F2sN tox – cytotoxicity in S16 Pmp22-F2sN Schwann cells | S16 Pmp22-F2sN Schwann cells (luciferase reporters placed in the Pmp22 gene) viability, CellTiter-Glo, 24 h | Potency, µM (highest dose often 57.5 µM), inactives show at the highest dose activity change, negative = cytotoxicity, most hits filed as cytotoxic | actives 0.48% (n = 43,000) | AID 1508642; further: nearly all actives have a fitted effect of over 65% in size
#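 Luminescence from CellTiter-Glo, read by CCD camera after a 15 min room-temperature incubation, served as the viability signal. Reporter Schwann cells (S16 Pmp22-F2sN) had been treated with pin-transferred compounds for 24 h at 37C.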
# pS6 MEF inh – reduces mTORC1 signaling in Tsc2 and p53 null MEF cells. Tsc2-/- p53-/- MEF, phospho-rpS6 immunofluorescence/PI, 24 h. Potency, µM (titrated, usually from 38.3 µM), inactives show at the highest dose activity change, negative = inhibition, most hits filed as inhibitors. actives 0.78% (n = 44,000). AID 493208;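 further: plate controls were DMSO for no effect and rapamycin for full effect; nearly all actives have a fitted effect of over 50% in size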
#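 Tsc2-/-, p53-/- MEFs (empty-vector stable line) in DMEM + 10% FBS were treated with compounds 24 h at 37 degree Celsius, fixed, and immunostained for phospho-rpS6 (Alexa-488) with propidium iodide counterstain. Laser-scanning cytometry gave % positive cells, normalized against 7.5 nM rapamycin and DMSO.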
# Starred values were filed as active, the others as inactive; ? = inconclusive; / = no result shown. Rows were chosen to be rich in hits. Some 3.2% of all compounds tested hit in one or more screens of this group. Unless noted, the call rests on the fitted dose curve; in most records, active means well fitted curve in the direction sought with a large enough effect; inconclusive means small, poorly fitted or top-dose-only effect, or another doubt; inactive means no such curve, though single readings can be large; an effect the other way counts as inactive or inconclusive. Unless noted, on the % scale 0 is the no-effect control and ±100 the full control effect; potency means the concentration at half of the fitted maximal effect.
SMILES,PMP22 txn,p53null 32C tox,p53null 39C tox,S16 F2sN tox,pS6 MEF inh
CC1CCCN(CCCNC(=O)c2ccc3c(c2)N(Cc2ccc(Cl)cc2)C(=O)c2ccccc2S3(=O)=O)C1 (stereo unspecified),?,?,16µM*,?,13µM*
CC1CN(C(=O)CCC(=O)Nc2cc(F)ccc2F)c2ccccc2S1 (stereo unspecified),-7%,7%,-11%,-7%,-5%
CCN(c1ccccc1)S(=O)(=O)c1ccc2[nH]cc(C(=O)NC3CCCCC3)c(=O)c2c1,?,19%,27%,-23%,-1%
CC(NC(=O)C1CCN(C(=O)N2CCOc3ccc(Cl)cc32)CC1)c1ccccc1 (stereo unspecified),-8%,-4%,-2%,0%,0%
CCN(CC)CCNC(=O)c1cc2c(=O)[nH]c3ccc(C)cc3c2s1,?,7%,20%,6%,-1%
CCc1ccc(NC(=O)c2cc3ccccn3n2)cc1,3%,10µM*,7.9µM*,-18%,-12%
COC(=O)c1ccc(NS(=O)(=O)c2ccc3[nH]c4c(c3c2)CCCCC4)cc1,?,36%,16µM*,-6%,-5%
CCc1ccc(NC(=O)C2CCN(c3nn4cc(-c5ccc(OC)cc5)nc4s3)CC2)cc1,-30%,0%,-7%,-7%,-5%
CC(=O)c1ccc(NC(=O)c2nc3ccccc3n(C)c2=O)cc1,-2%,2µM*,3%,-21%,-7%
COC(=O)CCNC(=O)N1CCN(c2nnc(C)c3c(C)n(-c4ccc(Cl)cc4)nc23)CC1,7%,-1%,-5%,8%,-11%
O=C(C1CC1)N1CCc2cc(Br)cc(S(=O)(=O)Nc3ccc(C(F)(F)F)cc3)c21,?,?,16µM*,8%,?
CCC1CCCCN1CCCNC(=O)c1ccc2c(c1)N(Cc1ccc(Cl)cc1)C(=O)c1ccccc1S2(=O)=O (stereo unspecified),?,-1%,25µM*,?,?
CCc1ccc(N2CCn3c2nc2c3c(=O)n(Cc3c(F)cccc3Cl)c(=O)n2C)cc1,10%,2%,13µM*,8%,-1%
Cc1ccc(-n2c(=O)c3ccc(C(=O)NCc4ccccc4Cl)cc3n(Cc3ccccc3F)c2=O)cc1,0%,5%,-3%,-4%,-1%
Cc1ccc(NC(=O)CSc2nnc(NC(=O)NC3CCCCC3)s2)cc1,-3%,?,18%,7%,-8%
O=C(c1cn(CCOc2ccccc2F)c2ccccc12)C1CCCCC1,-14%,-7%,-4%,6%,-2%
Cc1ccc2[nH]cc(C(c3ccccc3)c3ccc(C)s3)c2c1 (stereo unspecified),?,11µM*,16µM*,-27%,?
COC(=O)c1cccc(NC(=O)c2nsc3ccccc23)c1,1%,3.2µM*,7.1µM*,-16%,-3%
O=C(Nc1cccc(NC(=O)c2ccccc2F)c1)c1ccccc1,0%,-4%,20%,?,12%
O=S(=O)(NCC(c1cccs1)S(=O)(=O)c1ccccc1)c1ccc(F)cc1 (stereo unspecified),?,3%,23%,20µM*,-2%
CCCc1cc(=O)n2[nH]c(-c3ccc(C)cc3)nc2n1,?,?,-31%,-13%,-2%
COc1ccc(CNC(=O)c2nc(SCc3ccc(C)cc3)ncc2Cl)cc1,?,-10%,-16%,-2%,-2%
CCOc1cc(CNC(=O)c2ccc3c(c2)nc2n3CCCCC2)ccc1OC,-1%,-2%,-11%,1%,0%
CCN(CCCNC(=O)c1cc2c(=O)[nH]c3ccc(C)cc3c2s1)Cc1ccccc1,?,?,?,?,18µM*
Cc1cccc(CS(=O)(=O)c2ncc(Cl)c(C(=O)Nc3nnc(C(C)C)s3)n2)c1,9.6µM*,39%,13µM*,?,16µM*
Cc1ccc2nc(/C(C#N)=C\c3ccc(N4CCOCC4)o3)[nH]c2c1,/,-24%,-24%,/,/
O=C(Nc1cccc(C(=O)N2CCCCC2)c1)c1nsc2ccccc12,-28%,?,10µM*,-3%,1%
